In PubChem BioAssay (Tox21):
Inconclusive results are not listed. The source made the active and inactive calls. Unless noted, calls follow the shape of the dose curve; as a rule, active = well fitted curve in the direction sought with a large enough effect in the repeat runs; inconclusive = weak or mixed curves; inactive = no such curve, though single readings can be large; an effect the other way counts as inactive or inconclusive.

Assays:
[1] = qHTS assay to test for compound auto fluorescence at 535 nm (green) in HEK293 cells (AID 720680)
[2] = qHTS assay to test for compound auto fluorescence at 535 nm (green) in HEK293 cell free culture (AID 720682)
Procedure, shortened: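 Compounds were pin-transferred into cell-free DMEM with 10% FBS, and green fluorescence was read at excitation 485 nm and emission 535 nm. Intensities were expressed as fluorescein-equivalent values.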

[3] = qHTS assay to test for compound auto fluorescence at 590 nm (red) in HEK293 cell free culture (AID 720683)
Procedure, shortened: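 Red-channel autofluorescence of compounds in culture medium (DMEM, 10% FBS), no cells, measured at 540/590 nm. Rose Bengal sodium is the reference fluorophore for equivalence.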

[4] = qHTS assay to test for compound auto fluorescence at 590 nm (red) in HepG2 cell free culture (AID 720684)
Procedure, shortened: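 Steps: dispense MEM/10% FBS medium, no cells; pin compound or DMSO vehicle; read red channel, Ex/Em 540/590 nm. Output given as Rose Bengal sodium equivalents.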

[5] = qHTS assay to test for compound auto fluorescence at 535 nm (green) in HepG2 cell free culture (AID 720686)
[6] = qHTS assay to test for compound auto fluorescence at 460 nm (blue) in HepG2 cells (AID 720687)
Procedure, shortened: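 Blue-channel autofluorescence (Ex/Em 405/460 nm, triamterene-equivalent) was measured after 1 hr compound exposure at 37 C, 5% CO2. Cells were HepG2, plated overnight at 37 C in MEM plus 10% FBS.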

[7] = molecular target: Glucocorticoid receptor (Homo sapiens) (UniProt P04150); experiment: qHTS assay to identify small molecule agonists of the glucocorticoid receptor (GR) signaling pathway (AID 720691; active = well fitted activation curve with a large enough effect in the signal ratio in the repeat runs, not every such curve was filed as active; the % refers to the signal ratio)
Procedure, shortened: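 Fluorescence intensity from LiveBLAzer B/G FRET substrate (2 h, room temperature) reports beta-lactamase expression driven by the glucocorticoid response element in GR-bla HeLa cells after 18 h compound exposure at 37 C.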

[8] = qHTS assay to identify small molecule antagonists of the glucocorticoid receptor (GR) signaling pathway - cell viability counter screen (AID 720693); also: nearly all actives have a fitted effect of over 55% in size
[9] = qHTS assay for identifying genotoxic compounds that show differential cytotoxicity against isogenic chicken DT40 cell lines with known DNA damage response pathways - wild type cell line (AID 743012); also: nearly all actives have a fitted effect of over 60% in size; also: potency is read from the fitted curve at half-maximal effect
Procedure, shortened: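 Wild type DT40, 300 cells/well, ~0.5 h settle at 37 C/5% CO2; compounds in DMSO added by pintool; 40 h at 37 C/5% CO2; CellTiter-Glo, 30 min RT; luminescence.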

[10] = qHTS assay to identify small molecule antagonists of the androgen receptor (AR) signaling pathway - cell viability counter screen (AID 743033; also: nearly all actives have a fitted effect of over 45% in size)
[11] = qHTS assay to identify small molecule antagonists of the androgen receptor (AR) signaling pathway using the MDA cell line - cell viability counter screen (AID 743041; also: nearly all actives have a fitted effect of over 45% in size)
Procedure, shortened: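 Cells were plated at 3,000 per well and left 5 h. Compounds in DMSO were then pinned in, followed by R1881. After 16 h at 37C, CellTiter-Fluor fluorescence gave viability.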

[12] = qHTS assay to identify small molecule antagonists of the thyroid receptor (TR) signaling pathway - cell viability counter screen (AID 743064); also: nearly all actives have a fitted effect of over 50% in size
Procedure, shortened: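 In-well cytotoxicity read by CellTiter-Fluor (30 min, 37 C) following 23.5 h exposure of GH3 cells bearing a TRE-luciferase sensor. Compounds were added alongside 1 nM (final) T3 to drive TR transactivation.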

[13] = qHTS assay for identifying genotoxic compounds that show differential cytotoxicity against isogenic chicken DT40 cell lines with known DNA damage response pathways - Rad54/Ku70 mutant cell line (AID 743015); also: nearly all actives have a fitted effect of over 60% in size
[14] = molecular target: Glucocorticoid receptor (Homo sapiens) (UniProt P04150); experiment: qHTS assay to identify small molecule antagonists of the glucocorticoid receptor (GR) signaling pathway (AID 720692; active = well fitted inhibition curve with a large enough effect in the signal ratio in the repeat runs, not every such curve was filed as active; the % refers to the signal ratio)
Procedure, shortened: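 HeLa GR-bla cells; cmpd + dex 5 nM final, 18 h 37 C; LiveBLAzer B/G FRET substrate 2 h RT; fluorescence intensity read. Antagonist mode, qHTS.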

[15] = qHTS assay for identifying genotoxic compounds that show differential cytotoxicity against isogenic chicken DT40 cell lines with known DNA damage response pathways - Rev3 mutant cell line (AID 743014); also: nearly all actives have a fitted effect of over 55% in size; also: potency is read from the fitted curve at half-maximal effect
[16] = qHTS assay to test for compound auto fluorescence at 460 nm (blue) in HepG2 cell free culture (AID 720685)
Procedure, shortened: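 Compound (23 nL) or DMSO pinned into cell-free MEM with 10% FBS; blue fluorescence read at 405/460 nm excitation/emission, expressed as auto-fluorescence equivalency to triamterene.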

[17] = molecular target: Androgen receptor (Homo sapiens) (UniProt P10275); experiment: qHTS assay to identify small molecule antagonists of the androgen receptor (AR) signaling pathway (AID 743035; active = well fitted inhibition curve with a large enough effect in the signal ratio in the repeat runs, not every such curve was filed as active; the % refers to the signal ratio)
Procedure, shortened: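 Fluorescence from a beta-lactamase FRET substrate (LiveBLAzer B/G, 2 h, room temperature) measured inhibition of R1881-stimulated signaling in GeneBLAzer AR-UAS-bla HEK293 cells exposed to compound for 16 h at 37C.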

[18] = molecular target: Androgen receptor (Homo sapiens) (UniProt P10275); experiment: qHTS assay to identify small molecule agonists of the androgen receptor (AR) signaling pathway (AID 743036; active = well fitted activation curve with a large enough effect in the signal ratio in the repeat runs, with a control signal flat, not every such curve was filed as active; the % refers to the signal ratio)
Procedure, shortened: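 Activation was read as beta-lactamase FRET signal from LiveBLAzer B/G substrate, added for 2 h at room temperature. Before that, GeneBLAzer AR-UAS-bla GripTite (HEK293) cells had 16 h compound exposure at 37C.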

[19] = molecular target: Androgen receptor (Homo sapiens) (UniProt P10275); experiment: qHTS assay to identify small molecule agonists of the androgen receptor (AR) signaling pathway using the MDA cell line (AID 743040; also: nearly all actives have a fitted effect of over 20% in size)
Procedure, shortened: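 Cells plated, 5 h at 37C/0% CO2; compound or DMSO pinned; 16 h at 37C; ONE-Glo added; luminescence measured after 30 min at room temperature. Reporter line: MDA-kb2 with MMTV-luciferase responsive to AR and GR.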
% is scaled to controls: 0 for no effect and ±100 for the full control effect.

Sequence of Androgen receptor (Homo sapiens) (P10275 whole entry, looked up): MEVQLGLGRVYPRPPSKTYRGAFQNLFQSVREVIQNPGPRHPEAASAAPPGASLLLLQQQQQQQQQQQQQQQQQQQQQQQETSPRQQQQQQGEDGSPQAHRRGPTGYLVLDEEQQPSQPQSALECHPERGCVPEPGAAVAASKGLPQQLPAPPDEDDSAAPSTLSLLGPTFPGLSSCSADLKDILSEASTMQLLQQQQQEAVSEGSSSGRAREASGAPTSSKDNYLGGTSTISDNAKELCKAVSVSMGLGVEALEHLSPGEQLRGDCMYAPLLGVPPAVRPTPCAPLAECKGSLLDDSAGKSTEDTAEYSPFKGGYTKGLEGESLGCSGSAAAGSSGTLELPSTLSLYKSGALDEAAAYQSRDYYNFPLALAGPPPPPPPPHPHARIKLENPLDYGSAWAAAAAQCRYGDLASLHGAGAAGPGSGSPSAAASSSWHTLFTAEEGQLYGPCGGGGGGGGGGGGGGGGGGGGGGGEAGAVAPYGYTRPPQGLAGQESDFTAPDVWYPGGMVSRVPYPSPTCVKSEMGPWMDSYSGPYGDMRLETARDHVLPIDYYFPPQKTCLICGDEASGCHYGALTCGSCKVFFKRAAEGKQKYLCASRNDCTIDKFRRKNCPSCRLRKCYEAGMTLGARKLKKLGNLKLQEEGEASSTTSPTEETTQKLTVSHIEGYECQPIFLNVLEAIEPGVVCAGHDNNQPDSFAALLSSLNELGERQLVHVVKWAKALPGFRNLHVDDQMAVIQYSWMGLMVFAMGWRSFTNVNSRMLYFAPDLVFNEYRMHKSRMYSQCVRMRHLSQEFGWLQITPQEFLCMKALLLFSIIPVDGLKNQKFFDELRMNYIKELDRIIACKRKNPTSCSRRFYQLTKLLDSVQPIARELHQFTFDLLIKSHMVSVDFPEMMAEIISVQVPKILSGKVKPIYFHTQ
Sequence of Glucocorticoid receptor (Homo sapiens) (P04150 whole entry, looked up): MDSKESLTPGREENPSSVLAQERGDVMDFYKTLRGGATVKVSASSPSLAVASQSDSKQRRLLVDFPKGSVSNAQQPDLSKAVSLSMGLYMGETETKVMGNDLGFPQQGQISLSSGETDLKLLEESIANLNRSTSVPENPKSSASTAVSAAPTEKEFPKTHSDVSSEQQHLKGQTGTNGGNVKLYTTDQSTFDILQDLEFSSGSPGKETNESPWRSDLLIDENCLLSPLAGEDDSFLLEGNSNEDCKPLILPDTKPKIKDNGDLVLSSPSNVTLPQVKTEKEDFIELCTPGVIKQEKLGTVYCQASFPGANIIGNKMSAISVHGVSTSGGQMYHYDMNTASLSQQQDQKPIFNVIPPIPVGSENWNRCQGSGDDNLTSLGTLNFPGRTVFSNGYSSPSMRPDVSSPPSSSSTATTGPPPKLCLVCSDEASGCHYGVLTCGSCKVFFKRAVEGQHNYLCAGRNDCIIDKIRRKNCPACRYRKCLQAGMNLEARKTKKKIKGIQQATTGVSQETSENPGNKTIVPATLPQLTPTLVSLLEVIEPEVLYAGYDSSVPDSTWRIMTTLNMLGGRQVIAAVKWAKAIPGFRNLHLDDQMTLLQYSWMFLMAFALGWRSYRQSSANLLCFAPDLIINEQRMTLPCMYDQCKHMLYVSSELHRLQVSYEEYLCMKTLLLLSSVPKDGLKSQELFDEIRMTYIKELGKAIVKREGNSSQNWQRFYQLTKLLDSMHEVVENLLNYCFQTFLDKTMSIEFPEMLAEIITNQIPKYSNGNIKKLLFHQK

O=C(NC(=O)c1c(F)cccc1F)Nc1cc(Cl)c(F)c(Cl)c1F
active: Potency [9] 8.42 µM
inactive: outcome [1] | outcome [2] | outcome [3] | outcome [4] | outcome [5] | outcome [6] | Potency [7] | Potency [8] | Potency [10] | Potency [11] | Potency [12]

CC(C)[C@]12CC(=O)[C@H](C)[C@H]1C2
inactive: outcome [1] | outcome [2] | outcome [3] | outcome [4] | outcome [5] | outcome [6] | Potency [8] | Potency [9] | Potency [13] | Potency [10] | Potency [11] | Potency [12]

CCC1(c2cccc(O)c2)CCCCN(C)C1 (stereo not given)
inactive: fluorescence, % of fluorescein [1] -0.0115% [at 18.6 µM] | activity change [2] 0.0131% [at 18.6 µM] | fluorescence, % of fluorescent control [3] 0.0544% [at 18.6 µM] | fluorescence, % of Rose Bengal [4] 0.0113% [at 18.6 µM] | fluorescence, % of fluorescein control [5] -0.0769% [at 18.6 µM] | fluorescence, % of fluorescent control [6] -0.0146% [at 18.6 µM] | Potency [7] | Potency [14] | Potency [8] | Potency [9] | Potency [15] | Potency [13] | Potency [10] | Potency [11] | Potency [12]

CCCCCCCCSC(=O)Oc1cc(Cl)nnc1-c1ccccc1
active: Potency [9] 54.5 µM | Potency [15] 54.5 µM
inactive: outcome [1] | outcome [2] | outcome [3] | outcome [4] | outcome [16] | outcome [5] | outcome [6] | Potency [8] | Potency [10] | Potency [11] | Potency [12]

COC(=O)c1ccc(CBr)cc1
inactive: outcome [1] | outcome [2] | outcome [3] | outcome [4] | outcome [16] | outcome [5] | outcome [6] | Potency [7] | Potency [14] | Potency [8] | Potency [9] | Potency [13] | Potency [10] | Potency [17] | outcome [18] | outcome [19] | Potency [11] | Potency [12]
